{"source": "PubChem BioAssay AID1159580", "about": "(chemical genetic matrix, 2015)", "experiment": "chemical genetic growth profiling, strain panel (AID 1159580);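 also: tested at 20 µM; growth read once vehicle control cultures reached saturation at 30 °C; 1 = growth at the plate median or of vehicle wells; lower values mean less growth of the strain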", "conditions": "growth OD", "note": "Values joined by “and” are separate entries in the source; they are usually repeats but may differ in a detail not shown here. Identical values can stand only once. About 2,000 (36%) of roughly 5,500 compounds were called active. About 18% were inconclusive and are not listed. The list shows a part of the results. Unmarked numbers belong to inactive results. Rule as the data show it: active = normalized growth mostly below about 0.91 (no sharp cut-off); inconclusive = no clear call, values can overlap the other calls; inactive = mostly above about 0.92.", "data": [{"smiles": "O=c1c(O)c(-c2ccc(O)c(O)c2)oc2cc(O)cc(O)c12", "values": [{"measurement": "normalized growth", "setting": "S. cerevisiae deletion strains, locus YKL009W, strain mrt4, stronger effect = lower value", "value": 1.01}, {"measurement": "normalized growth", "setting": "S. cerevisiae deletion strains, locus YKL068W, stronger effect = lower value", "value": 1.03}, {"measurement": "normalized growth", "setting": "S. cerevisiae deletion strains, locus YKL085W, strain MDH1 (second series), stronger effect = lower value", "value": 1.06}, {"measurement": "normalized growth", "setting": "S. cerevisiae deletion strains, locus YKL085W, strain MDH1, stronger effect = lower value", "value": 1.06}, {"measurement": "normalized growth", "setting": "S. cerevisiae deletion strains, locus YKL160W, strain elf1, stronger effect = lower value", "value": "0.87 (active)"}, {"measurement": "normalized growth", "setting": "S. cerevisiae deletion strains, locus YKL190W, strain CNB1, stronger effect = lower value", "value": 0.97}, {"measurement": "normalized growth", "setting": "S. cerevisiae deletion strains, locus YKR001C, strain vps1, stronger effect = lower value", "value": 0.94}, {"measurement": "normalized growth", "setting": "S. cerevisiae deletion strains, locus YKR026C, strain gcn3, stronger effect = lower value", "value": 1}, {"measurement": "normalized growth", "setting": "S. cerevisiae deletion strains, locus YKR091W, strain srl3, stronger effect = lower value", "value": 0.979}, {"measurement": "normalized growth", "setting": "S. cerevisiae deletion strains, locus YLL001W, strain dnm1, stronger effect = lower value", "value": 0.941}, {"measurement": "normalized growth", "setting": "S. cerevisiae deletion strains, locus YLL026W, stronger effect = lower value", "value": 0.982}, {"measurement": "normalized growth", "setting": "S. cerevisiae deletion strains, locus YLL041C, strain sdh2, stronger effect = lower value", "value": 0.979}, {"measurement": "normalized growth", "setting": "S. cerevisiae deletion strains, locus YLR027C, strain aat2, stronger effect = lower value", "value": "0.893 (active)"}, {"measurement": "normalized growth", "setting": "S. cerevisiae deletion strains, locus YLR039C, strain RIC1, stronger effect = lower value", "value": 0.872}, {"measurement": "normalized growth", "setting": "S. cerevisiae deletion strains, locus YLR058C, strain SHM2, stronger effect = lower value", "value": 0.937}, {"measurement": "normalized growth", "setting": "S. cerevisiae deletion strains, locus YLR102C, strain apc9, stronger effect = lower value", "value": 1.04}, {"measurement": "normalized growth", "setting": "S. cerevisiae deletion strains, locus YLR113W, strain HOG1, stronger effect = lower value", "value": 0.98}, {"measurement": "normalized growth", "setting": "S. cerevisiae deletion strains, locus YLR221C, strain rsa3, stronger effect = lower value", "value": "0.906 (active)"}, {"measurement": "normalized growth", "setting": "S. cerevisiae deletion strains, locus YLR258W, strain gsy2, stronger effect = lower value", "value": "0.878 (active)"}, {"measurement": "normalized growth", "setting": "S. cerevisiae deletion strains, locus YLR262C, strain YPT6 (second series), stronger effect = lower value", "value": "0.779 (active)"}, {"measurement": "normalized growth", "setting": "S. cerevisiae deletion strains, locus YLR262C, strain YPT6, stronger effect = lower value", "value": 0.982}, {"measurement": "normalized growth", "setting": "S. cerevisiae deletion strains, locus YLR268W, strain sec22, stronger effect = lower value", "value": 0.924}, {"measurement": "normalized growth", "setting": "S. cerevisiae deletion strains, locus YLR320W, strain mms22, stronger effect = lower value", "value": "0.869 (active)"}, {"measurement": "normalized growth", "setting": "S. cerevisiae deletion strains, locus YLR330W, strain CHS5, stronger effect = lower value", "value": 0.991}, {"measurement": "normalized growth", "setting": "S. cerevisiae deletion strains, locus YLR342W, strain FKS1 (second series), stronger effect = lower value", "value": "0.719 (active)"}, {"measurement": "normalized growth", "setting": "S. cerevisiae deletion strains, locus YLR342W, strain FKS1, stronger effect = lower value", "value": "0.8 (active)"}, {"measurement": "normalized growth", "setting": "S. cerevisiae deletion strains, locus YLR357W, strain rsc2, stronger effect = lower value", "value": "0.713 (active)"}, {"measurement": "normalized growth", "setting": "S. cerevisiae deletion strains, locus YLR370C, strain arc18, stronger effect = lower value", "value": "0.859 (active)"}, {"measurement": "normalized growth", "setting": "S. cerevisiae deletion strains, locus YLR371W, strain rom2, stronger effect = lower value", "value": 0.969}, {"measurement": "normalized growth", "setting": "S. cerevisiae deletion strains, locus YLR384C, strain iki3, stronger effect = lower value", "value": 0.951}, {"measurement": "normalized growth", "setting": "S. cerevisiae deletion strains, locus YLR418C, strain cdc73, stronger effect = lower value", "value": "0.775 (active)"}, {"measurement": "normalized growth", "setting": "S. cerevisiae deletion strains, locus YML016C, strain PPZ1, stronger effect = lower value", "value": 0.961}, {"measurement": "normalized growth", "setting": "S. cerevisiae deletion strains, locus YML032C, strain rad52, stronger effect = lower value", "value": 1.04}, {"measurement": "normalized growth", "setting": "S. cerevisiae deletion strains, locus YML120C, strain ndi1, stronger effect = lower value", "value": 0.98}, {"measurement": "normalized growth", "setting": "S. cerevisiae deletion strains, locus YML124C, strain tub3, stronger effect = lower value", "value": 1.03}, {"measurement": "normalized growth", "setting": "S. cerevisiae deletion strains, locus YMR058W, strain fet3, stronger effect = lower value", "value": "0.882 (active)"}, {"measurement": "normalized growth", "setting": "S. cerevisiae deletion strains, locus YMR078C, strain ctf18, stronger effect = lower value", "value": 1.03}, {"measurement": "normalized growth", "setting": "S. cerevisiae deletion strains, locus YMR125W, strain sto1, stronger effect = lower value", "value": 1.02}, {"measurement": "normalized growth", "setting": "S. cerevisiae deletion strains, locus YMR129W, stronger effect = lower value", "value": 0.955}, {"measurement": "normalized growth", "setting": "S. cerevisiae deletion strains, locus YMR205C, strain PFK2, stronger effect = lower value", "value": 0.929}, {"measurement": "normalized growth", "setting": "S. cerevisiae deletion strains, locus YMR223W, strain ubp8, stronger effect = lower value", "value": 0.928}, {"measurement": "normalized growth", "setting": "S. cerevisiae deletion strains, locus YMR231W, strain pep5, stronger effect = lower value", "value": 0.953}, {"measurement": "normalized growth", "setting": "S. cerevisiae deletion strains, locus YMR263W, strain SAP30, stronger effect = lower value", "value": 0.906}, {"measurement": "normalized growth", "setting": "S. cerevisiae deletion strains, locus YMR307W, strain GAS1, stronger effect = lower value", "value": "0.683 and 1"}, {"measurement": "normalized growth", "setting": "S. cerevisiae deletion strains, locus YNL067W, strain RPL9B, stronger effect = lower value", "value": 0.913}, {"measurement": "normalized growth", "setting": "S. cerevisiae deletion strains, locus YNL071W, strain lat1, stronger effect = lower value", "value": "0.848 (active)"}, {"measurement": "normalized growth", "setting": "S. cerevisiae deletion strains, locus YNL128W, strain TEP1, stronger effect = lower value", "value": "0.964 and 0.995"}, {"measurement": "normalized growth", "setting": "S. cerevisiae deletion strains, locus YNL153C, strain GIM3, stronger effect = lower value", "value": "0.875 and 0.922"}, {"measurement": "normalized growth", "setting": "S. cerevisiae deletion strains, locus YNL175C, strain NOP13, stronger effect = lower value", "value": 1.01}, {"measurement": "normalized growth", "setting": "S. cerevisiae deletion strains, locus YNL183C, strain NPR1, stronger effect = lower value", "value": 0.928}, {"measurement": "normalized growth", "setting": "S. cerevisiae deletion strains, locus YNL197C, strain WHI3, stronger effect = lower value", "value": 1.01}, {"measurement": "normalized growth", "setting": "S. cerevisiae deletion strains, locus YNL209W, strain ssb2, stronger effect = lower value", "value": "0.636 (active)"}, {"measurement": "normalized growth", "setting": "S. cerevisiae deletion strains, locus YNL224C, strain SQS1, stronger effect = lower value", "value": 1.02}, {"measurement": "normalized growth", "setting": "S. cerevisiae deletion strains, locus YNL233W, strain BNI4, stronger effect = lower value", "value": "0.859 (active)"}, {"measurement": "normalized growth", "setting": "S. cerevisiae deletion strains, locus YNL248C, strain rpa49, stronger effect = lower value", "value": 0.948}, {"measurement": "normalized growth", "setting": "S. cerevisiae deletion strains, locus YNL250W, strain rad50, stronger effect = lower value", "value": 1.02}, {"measurement": "normalized growth", "setting": "S. cerevisiae deletion strains, locus YNL271C, strain bni1, stronger effect = lower value", "value": 1.02}, {"measurement": "normalized growth", "setting": "S. cerevisiae deletion strains, locus YNL298W, strain CLA4, stronger effect = lower value", "value": 1.01}, {"measurement": "normalized growth", "setting": "S. cerevisiae deletion strains, locus YNL307C, strain MCK1, stronger effect = lower value", "value": 0.948}, {"measurement": "normalized growth", "setting": "S. cerevisiae deletion strains, locus YNL322C, strain KRE1 (second series), stronger effect = lower value", "value": 0.941}, {"measurement": "normalized growth", "setting": "S. cerevisiae deletion strains, locus YNL322C, strain KRE1, stronger effect = lower value", "value": 0.929}, {"measurement": "normalized growth", "setting": "S. cerevisiae deletion strains, locus YNR049C, strain mso1, stronger effect = lower value", "value": 0.967}, {"measurement": "normalized growth", "setting": "S. cerevisiae deletion strains, locus YNR052C, strain pop2, stronger effect = lower value", "value": 1}, {"measurement": "normalized growth", "setting": "S. cerevisiae deletion strains, locus YOL006C, strain TOP1, stronger effect = lower value", "value": 0.616}, {"measurement": "normalized growth", "setting": "S. cerevisiae deletion strains, locus YOL012C, strain htz1", "value": 0.39}, {"measurement": "normalized growth", "setting": "S. cerevisiae deletion strains, locus YOL147C, strain pex11, stronger effect = lower value", "value": 1.03}, {"measurement": "normalized growth", "setting": "S. cerevisiae deletion strains, locus YOR001W, strain rrp6, stronger effect = lower value", "value": 0.925}, {"measurement": "normalized growth", "setting": "S. cerevisiae deletion strains, locus YOR061W, strain CKA2, stronger effect = lower value", "value": 0.939}, {"measurement": "normalized growth", "setting": "S. cerevisiae deletion strains, locus YOR069W, strain VPS5, stronger effect = lower value", "value": 0.974}, {"measurement": "normalized growth", "setting": "S. cerevisiae deletion strains, locus YOR070C, strain gyp1, stronger effect = lower value", "value": "0.885 (active)"}, {"measurement": "normalized growth", "setting": "S. cerevisiae deletion strains, locus YOR080W, strain dia2, stronger effect = lower value", "value": 0.925}, {"measurement": "normalized growth", "setting": "S. cerevisiae deletion strains, locus YOR083W, strain WHI5 (second series), stronger effect = lower value", "value": 0.994}, {"measurement": "normalized growth", "setting": "S. cerevisiae deletion strains, locus YOR083W, strain WHI5, stronger effect = lower value", "value": "0.808 (active)"}, {"measurement": "normalized growth", "setting": "S. cerevisiae deletion strains, locus YOR106W, strain vam3, stronger effect = lower value", "value": "0.653 (active)"}, {"measurement": "normalized growth", "setting": "S. cerevisiae deletion strains, locus YOR136W, strain idh2, stronger effect = lower value", "value": 1.01}, {"measurement": "normalized growth", "setting": "S. cerevisiae deletion strains, locus YOR144C, strain elg1, stronger effect = lower value", "value": 1.03}, {"measurement": "normalized growth", "setting": "S. cerevisiae deletion strains, locus YOR184W, strain ser1, stronger effect = lower value", "value": 0.92}, {"measurement": "normalized growth", "setting": "S. cerevisiae deletion strains, locus YOR231W, strain MKK1, stronger effect = lower value", "value": 0.991}, {"measurement": "normalized growth", "setting": "S. cerevisiae deletion strains, locus YOR265W, strain rbl2, stronger effect = lower value", "value": 0.963}, {"measurement": "normalized growth", "setting": "S. cerevisiae deletion strains, locus YOR270C, strain vph1, stronger effect = lower value", "value": "0.749 (active)"}, {"measurement": "normalized growth", "setting": "S. cerevisiae deletion strains, locus YOR290C, strain snf2, stronger effect = lower value", "value": 0.888}, {"measurement": "normalized growth", "setting": "S. cerevisiae deletion strains, locus YOR316C, strain cot1, stronger effect = lower value", "value": 1.04}, {"measurement": "normalized growth", "setting": "S. cerevisiae deletion strains, locus YPL051W, strain arl3, stronger effect = lower value", "value": "0.814 (active)"}, {"measurement": "normalized growth", "setting": "S. cerevisiae deletion strains, locus YPL055C, strain LGE1, stronger effect = lower value", "value": "0.86 and 1"}, {"measurement": "normalized growth", "setting": "S. cerevisiae deletion strains, locus YPL078C, strain atp4, stronger effect = lower value", "value": 0.927}, {"measurement": "normalized growth", "setting": "S. cerevisiae deletion strains, locus YPL106C, strain sse1, stronger effect = lower value", "value": "0.783 (active)"}, {"measurement": "normalized growth", "setting": "S. cerevisiae deletion strains, locus YPL240C, strain hsp82, stronger effect = lower value", "value": 0.936}, {"measurement": "normalized growth", "setting": "S. cerevisiae deletion strains, locus YPL241C, strain CIN2, stronger effect = lower value", "value": 0.987}, {"measurement": "normalized growth", "setting": "S. cerevisiae deletion strains, locus YPL256C, strain CLN2, stronger effect = lower value", "value": 0.982}, {"measurement": "normalized growth", "setting": "S. cerevisiae deletion strains, locus YPR119W, strain clb2, stronger effect = lower value", "value": 1.05}, {"measurement": "normalized growth", "setting": "S. cerevisiae deletion strains, locus YPR141C, strain kar3, stronger effect = lower value", "value": 1.01}, {"measurement": "normalized growth", "setting": "S. cerevisiae deletion strains, locus YPR163C, strain tif3, stronger effect = lower value", "value": 1.03}, {"measurement": "normalized growth", "setting": "S. cerevisiae deletion strains, locus YPR167C, strain met16, stronger effect = lower value", "value": 1.02}, {"measurement": "normalized growth", "setting": "S. cerevisiae deletion strains, strain wtn01, stronger effect = lower value", "value": 0.931}, {"measurement": "normalized growth", "setting": "S. cerevisiae strains, strain wild type, stronger effect = lower value", "value": 0.912}]}]}
